In the library only some 3.7% were active in any assay of this set; here they are far more common.
GLP-1R inv ag – qHTS of GLP-1 Receptor Inverse Agonists (Inhibition Mode); Glucagon-like peptide 1 receptor (Homo sapiens), P43220; HEK293 GLP-1R CRE-luciferase, luminescence, 24 h; GLP-1R form is constitutively active; Potency, µM (series often up to 38.3 µM), usual class: inhibitors; 1.6% of 410,000 active; note: nearly all actives have a fitted effect of over 55% in size
Target sequence (P43220 whole entry, looked up): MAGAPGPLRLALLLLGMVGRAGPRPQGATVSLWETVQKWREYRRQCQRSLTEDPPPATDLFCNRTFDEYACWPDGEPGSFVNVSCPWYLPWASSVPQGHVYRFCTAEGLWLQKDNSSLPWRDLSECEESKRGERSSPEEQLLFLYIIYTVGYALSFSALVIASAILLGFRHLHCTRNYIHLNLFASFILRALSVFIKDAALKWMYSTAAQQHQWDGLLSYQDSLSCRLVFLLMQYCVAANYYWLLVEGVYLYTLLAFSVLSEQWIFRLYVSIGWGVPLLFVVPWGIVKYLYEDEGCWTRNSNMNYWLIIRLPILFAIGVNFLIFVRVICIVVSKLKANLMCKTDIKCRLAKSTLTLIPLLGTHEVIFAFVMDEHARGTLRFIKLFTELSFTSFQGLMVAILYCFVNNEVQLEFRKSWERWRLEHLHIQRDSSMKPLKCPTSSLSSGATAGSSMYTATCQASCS
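HEK293 cells stably co-expressing constitutively active GLP-1R and a cAMP-responsive luciferase reporter were seeded in DMEM with 10% Nu serum, given compounds after 12 h, and incubated 24 h at 37 deg C. Luminescence was then read.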
GLP-1R agonist – qHTS of GLP-1 Receptor Agonists; 0.007% of 380,000 active; Potency, µM (top dose mostly 45.6 µM), actives largely listed as activators; HEK293 GLP-1R CRE-luciferase, luminescence, 4-6 h; cells express a hypersensitive GLP-1R form
TGFb inhibitor – qHTS for Inhibitors of TGF-b; HepG2 CAGA-GFP TGF-b/SMAD3 reporter, GFP fluorescence, 18 h; TGF-beta stimulated, 500 pg/mL final; 1.2% of 410,000 active; Potency, µM (highest dose often 46.1 µM), most hits filed as inhibitors; note: nearly all actives have a fitted effect of over 65% in size
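Inhibition was scored as loss of TGF-beta-induced (500 pg/mL final, 18 hours, 37 degrees C) GFP in HEPG2 cells carrying a CAGA-GFP reporter, in DMEM with 1% FBS. Well GFP was summed per cell; Activity was normalised to unstimulated and stimulated DMSO wells, then concentration-response fitting.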
HepG2 tox – qHTS for Inhibitors of TGF-b: Cytotox Counterscreen; Potency, µM (top dose mostly 46.1 µM), usual class: cytotoxic; 0.76% of 410,000 active; HepG2 CAGA-GFP viability, ATP luminescence, 18 h
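CellTiter-Glo luminescence gave cytotoxicity after 18 hours at 37 degrees C. The cells were HepG2 CAGA-GFP in 1% FBS DMEM, stimulated with 500 pg/mL TGF-beta after compound addition. %Activity was normalised to no-cell wells (complete cell-killing) and DMSO (no toxicity), and curves were fitted and classified.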
ATXN viability – Viability Counterscreen for Primary qHTS for Inhibitors of ATXN expression | S2 cells (HEK-293 line with an ATXN2-luciferase reporter) viability, CellTiter-Fluor protease fluorescence, 24 h | Potency, µM (top dose mostly 56.7 µM), actives largely listed as cytotoxic | 0.49% of 400,000 active | AID 651635, 2014; note: nearly all actives have a fitted effect of over 40% in size
ATXN2 expr inh – Primary qHTS for Inhibitors of ATXN expression; 0.72% of 360,000 active; HEK-293 ATXN2-luciferase reporter, luminescence, 24 h; Potency, µM (top dose mostly 57 µM), hits mostly inhibitors; AID 1745845, 2022; note: nearly all actives have a fitted effect of over 55% in size
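ATXN2-luciferase reporter cells (luciferase flanked by upstream and downstream ATXN2 gene portions) were treated 24 h at 37 °C with compounds at up to 57 uM. SteadyGlo luminescence gave expression; GF-AFC fluorescence gave viability.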
A number is an active result; - = inactive; ? = inconclusive; . = no result given; [ ] = dose if it differs, or a comment. Calls come from the whole dose curve; as a rule, active = well fitted curve in the direction sought with a large enough effect; inconclusive = small, poorly fitted or top-dose-only effect, or another doubt; inactive = no such curve, though single readings can be large; an effect the other way counts as inactive or inconclusive.

SMILES	GLP-1R inv ag	GLP-1R agonist	TGFb inhibitor	HepG2 tox	ATXN viability	ATXN2 expr inh
O=C(c1ccc(Cl)cc1)c1c[nH]c(C(=O)NNc2ccccc2)c1	2µM	-	-	-	-	-
CCc1nnc(NC(=O)c2ccc3ccccc3n2)s1	7.94µM	-	?	-	-	-
O=C1c2ccsc2SCCN1Cc1ccc(Cl)cc1	-	-	-	-	-	-
Cc1cccc(NC(=S)NC2CCCC2)n1	4.47µM	-	?	-	?	.
CN(C(=O)CSc1nnc(-c2cccs2)o1)C1CCS(=O)(=O)C1 (stereo not drawn)	-	-	-	-	-	-
O=C(CO)[C@@H](O)[C@H](O)[C@@H](O)CO	.	.	.	.	-	-
O=C(NNc1ccccc1)C(=O)NNS(=O)(=O)c1ccc([N+](=O)[O-])cc1	3.16µM	-	-	-	-	-[11.3 µM]
O=C(NCCc1cccs1)C1CC(c2cccc(F)c2)=NO1 (stereo not drawn)	-	-	-	-	-	-
O=C(Cc1cccs1)Nc1ccc(S(=O)(=O)N2CCCCC2)cc1	10µM	-	?	-	-	-
O=C(N/N=C/c1cccc(O)c1)c1ccc(NC(=O)C2CCCCC2)cc1	?	-	-	-	-	-
C=CCNC(=S)N1CCN(c2ncc(C(F)(F)F)cc2Cl)CC1	8.9µM	-	-	-	-	-
NS(=O)(=O)c1ccc(CCNC(=O)c2ccc(Cl)s2)cc1	-	-	-	-	-	-
CCc1ccc(C2/C=C\CNC(c3ccccc3)C(=O)N2Cc2ccc(C)cc2)cc1 (stereo not drawn)	.	.	?	-	.	.
CCOC(=O)/C(=C\c1ccccc1)NC(=O)c1ccccc1	-	-	-	-	-	.
COC(=O)C1=CN(Cc2ccc(OC)cc2)C=C(C(=O)OC)C1c1cc(OC)c(OC)c(OC)c1	?	5.01µM	-	-	-	-
O=C(CN1C2CCCC1CC(NC(=O)c1ccccc1)C2)Nc1ccccc1C(F)(F)F (stereo not drawn)	2µM	-	-	-	?	-
Cc1ccc2c(c1)Oc1ccc([N+](=O)[O-])cc1C(=O)N2	-	-	-	-	-	-
CC1CCN(C(=O)c2[nH]cnc2C(=O)N[C@@H](C)C(=O)OCc2ccccc2)CC1	-	-	11µM	-	-	-
O=C1[C@H](Oc2ccccc2)[C@@H](c2ccncc2)N1c1ccncc1	-	-	-	-	-	-
COc1ccc(CNC(=O)Cn2cnc3c(SC)nc(N)nc32)cc1	-	-	-	-	-	-
COc1ccccc1-c1cc2c(c(OC)c1)OCCN(C(=O)Cn1nc(-c3ccccc3)c3ccccc3c1=O)C2	.	.	.	.	-	.
O=C(N/N=C(\c1ccccc1)c1cccnc1)C(O)(c1ccccc1)c1ccccc1	-	-	-	11µM	-	-
Cc1ccc(SC/C(O)=C(\C#N)c2nc3ccccc3s2)cc1	-	-	25.1µM	-	-	-
CCCCCCCCCCCCCC[N+](C)(C)C	.	-	.	.	?	22.4µM
COc1ccc(Cn2c(SCc3ccc(C(=O)NC4CCCC4)cc3)nc3ccncc32)cc1	?	.	?	-	?	?
CCOc1ccc2nc(C)cc(Nc3ccccc3OCC)c2c1	?	.	?	-	?	?

Compound activity: PubChem BioAssay, National Center for Advancing Translational Sciences (NCATS)
